Activity calls are given as the source filed them. Where a call stands in place of a potency, no number is given. Calls come from the whole dose curve; as a rule, active = well fitted inhibition curve with a large enough effect; inconclusive = small, poorly fitted or top-dose-only effect; inactive = flat fitted curve, though single readings scatter.
Target: Luciferin 4-monooxygenase (Photinus pyralis) (UniProt P08659)
Experiment: Primary firefly luciferase (FLuc) qHTS assay for identification of artifact compounds. (AID 1845220); note: nearly all actives have a fitted effect of over 60% in size
Conditions: purified firefly luciferase, luminescence, 5 min; series mostly up to 54.1 µM
Text: PI: Alexander Tropsha Ph.D.
UNC Eshelman School of Pharmacy
University of North Carolina, Chapel Hill, North Carolina
Hits from high-throughput screening (HTS) of chemical libraries are often false positives due to their interference with the assay detection technology. In response to this problem, we generated the largest publicly available library of chemical liabilities and developed a free webtool to predict HTS artifacts, both of which are described herein. More specifically, we generated, curated, and integrated HTS datasets for thiol reactivity, redox activity, and luciferase (firefly and nano) activity. Using these curated datasets, we developed and validated several Quantitative Structure-Interference Relationship (QSIR) models to predict nuisance behavior. […] These models were employed for virtual profiling of the National Center for Advancing Translational Science's (NCATS) in-house library, and 256 compounds for each assay were selected for the experimental validation of nuisance behavior. The BA for these external predictions ranged from 58 to 78% for compounds within the applicability domains of the models. […] The models developed in this study, along with aggregation models previously developed by our group (SCAM Detective) were implemented in "Liability Predictor," an online tool which may be used as part of chemical library design or for triaging HTS hits. Both the models and the curated datasets are publicly available at https://liability.mml.unc.edu/.
SEQUENCE No. (e.g., 1, 2, 3, etc.); […] (e.g., Cells, Incubation, Reagent, etc.); VALUE; DESCRIPTION.
1; Reagent; 3 uL; Luciferase substrate mixture.
2; Compounds and control; 16 nL; Kalypsis pin tool (Wako USA) equipped with a 1536-well pin head.
4; Reagent; 1 uL; Luciferase enzyme.
6; Detection; Luminescence, ViewLux microplate reader.
NOTES (numbers refer to Sequence numbers above)
1. 3 uL of luciferase substrate mixture containing D-luciferin and ATP (final concentrations of 10 uM and 10 uM, respectively) in assay buffer (10 mM Mg-acetate, 0.01% Tween-20, 0.05% bovine serum albumin, 50 mM Tris acetate, pH 7.6) was dispensed into all wells of a 1536-well assay plate (solid-bottom white plate; Greiner Bio One, Monroe, NC).
2. A Wako Pin-tool (Wako Automation, Richmond, VA) was used to transfer 16 nL of compounds (consisting of 7-plates in qHTS format, final concentration range 18.3 nM to 114 uM) or control PTC124 (final concentration range 1.22 nM to 40 uM).
3. 15 min. incubation at room temperature protected from light.
4. 1 uL of luciferase enzyme (final concentration 10 nM, Photinus pyralis luciferase) or buffer was dispensed for a final assay volume of 4 uL.
5. Plates were centrifuged (121xg, 15 seconds) and incubated for 5 minutes.
6. Samples were read for luminescence on a ViewLux CCD imager (PerkinElmer). Data were normalized to no-enzyme (0% activity) and no-inhibitor (DMSO; 100%) controls and the resulting percent inhibition data were fitted to a 4-parameter Hill equation using NCATS in-house software.

Row | SMILES | Potency | outcome | activity change, negative = inhibition
1 | COC(=O)N[C@H](C(=O)N1[C@@H]2CC[C@@H](C2)[C@H]1c1nc2ccc(-c3ccc4c(c3)C(F)(F)c3cc(-c5cnc([C@@H]6CCC7(CC7)N6C(=O)[C@@H](NC(=O)OC)C(C)C)[nH]5)ccc3-4)cc2[nH]1)C(C)C | inactive |  | 
2 | OC/C=C/C=C/[C@H]1Cc2cc(O)cc(O)c2O1 | inactive |  | 
3 | Cc1cc2c(F)c(Oc3ncnn4cc(OCC(C)O)c(C)c34)ccc2[nH]1 (stereo not given) | inactive |  | 
4 | CC(NC(=O)C(O)C(C)C)C(=O)NC1C(=O)N(C)CCc2ccccc21 (stereo not given) | inactive |  | 
5 | CO[C@H]1C[C@@H]2CC[C@@H](C)[C@@](O)(O2)C(=O)C(=O)N2CCCC[C@H]2C(=O)O[C@H]([C@H](C)C[C@@H]2CC[C@H](n3cnnn3)[C@H](OC)C2)CC(=O)[C@H](C)/C=C(\C)[C@@H](O)[C@@H](OC)C(=O)[C@H](C)C[C@H](C)/C=C/C=C/C=C/1C | inactive |  | 
6 | CC1COC2(OC3CC4C5CC(O[C@@H]6O[C@H](C)[C@@H](O[C@@H]7O[C@@H](C)[C@H](O)[C@@H](O)[C@H]7O)[C@H](O)[C@H]6O)C6CC(O)CCC6(C)C5CCC4(C)C3C2C)C(O)C1 (stereo not given in full) | inactive |  | 
7 | CN1CCN(c2ccc(C(=O)Nc3n[nH]c4ccc(Cc5cc(F)cc(F)c5)cc34)c(NC3CCOCC3)c2)CC1 | inactive |  | 
8 | Nc1ncnc2c([C@@H]3N[C@H](CO)[C@@H](O)[C@H]3O)c[nH]c12 | inactive |  | 
9 | CC1=C(C(=O)OCc2ccccc2)C(c2ccc(-c3ccccc3)cc2)NC(=O)N1CCCCCC(=O)O (stereo not given) | inactive |  | 
10 | COc1ccc(Cl)c(Nc2nc3ccccc3nc2NS(=O)(=O)c2cccc(NC(=O)C(C)(C)N)c2)c1 | inactive |  | 
11 | CC(NC(=O)CCc1nc2ccccc2c(=O)[nH]1)c1ccccc1 (stereo not given) | inactive |  | 
12 | CC(Oc1cc(-n2cnc3ccc(CN4CCN(C)CC4)cc32)sc1C(N)=O)c1ccccc1C(F)(F)F (stereo not given) | inactive |  | 
13 | COc1cc2c(cc1O)CC[C@H]1[C@@H]2CC[C@]2(C)[C@H](O)CC[C@@H]12 | inactive |  | 
14 | CC1C=CC2CCCCC2C1CCC1CC(O)CC(=O)O1 (stereo not given) | inactive |  | 
15 | COc1ccc(CN2C(=O)C(=O)c3cc(S(=O)(=O)N4CCC[C@H]4COc4cccnc4)ccc32)cc1 | inactive |  | 
16 | O=C(O)CC(=O)OC[C@H]1O[C@@H](Oc2ccc3c(c2)OC[C@H]2c4cc5c(cc4O[C@@H]32)OCO5)[C@H](O)[C@@H](O)[C@@H]1O | inactive |  | 
17 | Cc1cc(C)c(Nc2ccnc(Nc3ccc(C#N)cc3)n2)c(C)c1 | inactive |  | 
18 | COC1CC(O[C@H]2CC[C@@]3(C)C(CCC4C3[C@H](OC(C)=O)[C@@H](OC(=O)/C=C/c3ccccc3)[C@]3(C)C(C(C)=O)CC[C@]43O)C2)OC(C)C1OC1CC(OC)C(OC2CC(OC)C(OC3OC(C)C(OC4OC(CO)C(O)C(O)C4O)C(OC)C3O)C(C)O2)C(C)O1 (stereo not given in full) |  | inactive [at 11.6 µM] | 
19 | COc1cc2c(cc1OC)N1C(=O)C[C@]34C=CCN5CC[C@@H]2[C@@H](CC3)[C@]514 | inactive |  | 
20 | CC[C@H](NC(=O)[C@H](CS(=O)(=O)CC1CC1)N[C@@H](c1ccc(F)cc1)C(F)(F)F)C(=O)C(=O)NC1CC1 | inactive |  | 

Row | SMILES | Potency | outcome | activity change, negative = inhibition
21 | C[C@@H]1O[C@@H](O[C@H]2[C@H](O)[C@@H](C(=O)O)O[C@@H](O[C@H]3CC[C@@]4(C)C(CC[C@]5(C)C4CC=C4C6CC(C)(C)CC[C@]6(C(=O)O)CC[C@]45C)C3(C)C)[C@@H]2O[C@@H]2OC[C@@H](O)[C@H](O)[C@H]2O)[C@H](O)[C@H](O)[C@H]1O (stereo not given in full) |  |  | 1.83% [at 11.6 µM] (inactive)
22 | Cc1cc(Nc2ncc3cc(-c4c(Cl)cccc4Cl)c(=O)n(C)c3n2)ccc1F | inactive |  | 
23 | COC(=O)C1=CO[C@@H](O[C@@H]2O[C@H](CO)[C@@H](O)[C@H](O)[C@H]2O)[C@H]2[C@@H]1CC(OC)O[C@@H]2C (stereo not given in full) | inactive |  | 
24 | C=C(C(=O)O)C1CC2=C(C)CCCC2(C)C[C@@H]1O (stereo not given in full) | inactive |  | 
25 | O=C1OCC(c2ccccc2)=C1Cc1ccccc1 | inactive |  | 
26 | CO[C@H]1O[C@@H]2O[C@]3(C)CC[C@H]4[C@H](C)CC[C@@H]([C@H]1C)[C@@]24OO3 | inactive |  | 
27 | C[C@@H]1O[C@@H](O[C@@H]2[C@@H](O[C@@H]3O[C@@H](C)[C@H](O[C@@H]4OC[C@H](O)[C@H](O[C@@H]5OC[C@@H](O)[C@H](O)[C@H]5O)[C@H]4O)[C@@H](O[C@@H]4OC[C@](O)(CO)[C@H]4O)[C@H]3O)[C@H](OC(=O)[C@]34CCC(C)(C)C[C@H]3C3=CCC5[C@@]6(C)C[C@H](O)[C@H](O[C@@H]7O[C@H](CO[C@@H]8OC[C@H](O)[C@H](O)[C@H]8O)[C@@H](O)[C@H](O)[C@H]7O)C(C)(C)C6CC[C@@]5(C)[C@]3(C)C[C@H]4O)OC[C@H]2O)[C@H](O)[C@H](O)[C@H]1O (stereo not given in full) |  |  | 1.22% [at 11.6 µM] (inactive)
28 | CC(C)NCC(C(=O)N1CCN(c2ncnc3c2C(C)CC3O)CC1)c1ccc(Cl)cc1 (stereo not given) | inactive |  | 
29 | COc1ccc(CCO[C@@H]2O[C@H](CO[C@@H]3OC[C@H](O)[C@H](O)[C@H]3O)[C@@H](O)[C@H](O)[C@H]2O)cc1 | inactive |  | 
30 | CO[C@H]1/C=C\O[C@@]2(C)Oc3c(C)c(O)c4c(O)c(c5c(nc6cc(C)ccn65)c4c3C2=O)NC(=O)/C(C)=C\C=C/[C@H](C)[C@H](O)[C@@H](C)[C@@H](O)[C@@H](C)[C@H](OC(C)=O)[C@@H]1C | inactive |  | 
31 | C[C@H](NC(=O)CCc1nc2ccccc2c(=O)[nH]1)c1ccccc1 | inactive |  | 
32 | COCCOc1ccc(N2CCN(CCn3ncc4c3nc(N)n3nc(-c5ccco5)nc43)CC2)cc1 | inactive |  | 
33 | COC(=O)[C@H](O)[C@H]1C(C)(C)[C@H](OC(=O)C(C)C)[C@@]2(O)C(=O)[C@]1(C)C1CC[C@]3(C)C(CC(=O)O[C@H]3c3ccoc3)[C@]13O[C@@H]32 (stereo not given in full) | inactive |  | 
34 | CC1(C)CC[C@]2(C(=O)O[C@@H]3O[C@H](CO[C@@H]4O[C@H](CO)[C@@H](O)[C@H](O)[C@H]4O[C@@H]4O[C@H](CO)[C@@H](O)[C@H](O)[C@H]4O)[C@@H](O)[C@H](O[C@@H]4O[C@H](CO)[C@@H](O)[C@H](O)[C@H]4O)[C@H]3O)CC[C@]3(C)C(=CCC4[C@@]5(C)CC[C@@H](O)[C@@](C)(C(=O)O[C@@H]6O[C@H](CO)[C@@H](O)[C@H](O)[C@H]6O)C5CC[C@]43C)[C@@H]2C1 (stereo not given in full) |  |  | 2.91% [at 11.6 µM] (inactive)
35 | Cc1cc(Nc2cc(N3CCN(C)CC3)nc(/C=C/c3ccccc3)n2)n[nH]1 | inactive |  | 
36 | COC(C(=O)N1Cc2[nH]nc(NC(=O)c3ccc(N4CCN(C)CC4)cc3)c2C1)c1ccccc1 (stereo not given) | inactive |  | 
37 | CC12CCC(OC3OC(CO)C(O)C(OC4OC(CO)C(O)C(O)C4O)C3O)CC1CCC1C2CCC2(C)/C(=C3/COC(=O)C3)CCC12O (stereo not given) | inactive |  | 
38 | CC(C)(C#N)c1ccc(N2C(=O)OCc3cnc4ccc(-c5cnc6ccccc6c5)cc4c32)cc1 | inactive |  | 
39 | CC1=CC(=O)[C@H]2C(C)(C)CCC[C@]2(C)[C@@]1(O)CO | inactive |  | 
40 | CO[C@H]1C[C@@H]2CC[C@@H](C)[C@@](O)(O2)C(=O)C(=O)N2CCCC[C@H]2C(=O)O[C@H]([C@H](C)C[C@@H]2CC[C@@H](OP(C)(C)=O)[C@H](OC)C2)CC(=O)[C@H](C)/C=C(\C)[C@@H](O)[C@@H](OC)C(=O)[C@H](C)C[C@H](C)/C=C/C=C/C=C/1C | inactive |  | 

— PubChem BioAssay (NCATS)
